# Measured values: the supplement of paper PMC10849652
# Of roughly 8,800 targets only a part is listed; those with a hit were picked by preference. About 0.5% of all pairs of compound and target were hits. Values without a mark were called inactive.
# What was measured:
# Assay in all cases: log2 fold change, soluble protein after heating vs DMSO (PISA); higher = thermal stabilisation; K562 lysate, 10 uM; active = over 0.2 and 3.5 SD of the protein, either way, in both replicates (recomputed)
# lapatinib = compound: CS(=O)(=O)CCNCc1ccc(-c2ccc3ncnc(Nc4ccc(OCc5cccc(F)c5)c(Cl)c4)c3c2)o1 [lapatinib]
# Outline: (§1)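 To prepare the extract, K562 pellets were dounce-homogenised in PBS pH 7.4 with 1 mM MgCl2, giving crude material at 1 mg/mL protein. This was treated with 10 μM compound for 30 min, then heated in aliquots for 3 min over 48°C-58°C before pooling and addition of NP-40 to 0.5% at 4°C. Centrifugation at 21,000xg for 90 min left soluble protein in the supernatant, which TMTpro 16plex LC-MS/MS quantified with equalised channel sums. Results are log-two fold changes in thermal stability compared with solvent controls, from duplicates.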
# pictilisib = compound: CS(=O)(=O)N1CCN(Cc2cc3nc(-c4cccc5[nH]ncc45)nc(N4CCOCC4)c3s2)CC1 [pictilisib]
# Outline: as §1
# crizotinib = compound: C[C@@H](Oc1cc(-c2cnn(C3CCNCC3)c2)cnc1N)c1c(Cl)ccc(F)c1Cl [crizotinib]
# Outline: as §1
# [1] = compound: C[C@H](C1=CC=C(C=C1)C(=O)NC2=C3C=CNC3=NC=C2)N
# Outline: as §1
# duvelisib = compound: C[C@H](Nc1ncnc2nc[nH]c12)c1cc2cccc(Cl)c2c(=O)n1-c1ccccc1 [duvelisib]
# Outline: as §1
# gandotinib = compound: Cc1cc(Nc2cc(CN3CCOCC3)c3nc(C)c(Cc4ccc(Cl)cc4F)n3n2)n[nH]1 [gandotinib]
# Outline: as §1
# tozasertib = compound: Cc1cc(Nc2cc(N3CCN(C)CC3)nc(Sc3ccc(NC(=O)C4CC4)cc3)n2)n[nH]1 [tozasertib]
# Outline: as §1
# doramapimod = compound: Cc1ccc(-n2nc(C(C)(C)C)cc2NC(=O)Nc2ccc(OCCN3CCOCC3)c3ccccc23)cc1 [doramapimod]
# Outline: as §1
# bafetinib = compound: Cc1ccc(NC(=O)c2ccc(CN3CC[C@H](N(C)C)C3)c(C(F)(F)F)c2)cc1Nc1nccc(-c2cncnc2)n1 [bafetinib]
# Outline: as §1
# [2] = compound: Cc1cccc(CC(=O)N2CCc3c2ccc(-c2cn(C)c4ncnc(N)c24)c3F)n1
# Outline: as §1
# nilotinib = compound: Cc1cn(-c2cc(NC(=O)c3ccc(C)c(Nc4nccc(-c5cccnc5)n4)c3)cc(C(F)(F)F)c2)cn1 [nilotinib]
# Outline: as §1
# [3] = compound: Cc1nc(Nc2n[nH]c3c2CN(C(=O)N[C@H](CN(C)C)c2ccccc2)C3(C)C)c2sccc2n1
# Outline: as §1
# dasatinib = compound: Cc1nc(Nc2ncc(C(=O)Nc3c(C)cccc3Cl)s2)cc(N2CCN(CCO)CC2)n1 [dasatinib]
# Outline: as §1
# [4] = compound: Cc1ncc(-c2ccnc(Nc3ccc(S(C)(=O)=O)cc3)n2)n1C(C)C
# Outline: as §1
# [5] = compound: Cn1cc(-c2ccc3c(c2)CCN3C(=O)Cc2cccc(C(F)(F)F)c2)c2c(N)ncnc21
# Outline: as §1
# quisinostat = compound: Cn1cc(CNCC2CCN(c3ncc(C(=O)NO)cn3)CC2)c2ccccc21 [quisinostat]
# Outline: as §1
# tipifarnib = compound: Cn1cncc1[C@@](N)(c1ccc(Cl)cc1)c1ccc2c(c1)c(-c1cccc(Cl)c1)cc(=O)n2C [tipifarnib]
# Outline: as §1
# [6] = compound: NC(=O)Nc1cc(-c2cccc(F)c2)sc1C(=O)N[C@H]1CCCNC1
# Outline: as §1
# [7] = compound: NC(=O)c1cnc(N[C@@H]2CCCC[C@@H]2N)nc1Nc1cccc(-n2nccn2)c1
# Outline: as §1
# [8] = compound: NC1(c2ccc(-c3nc4ccn5c(=O)[nH]nc5c4cc3-c3ccccc3)cc2)CCC1
# Outline: as §1
# Chain of UniProt Q86UY5 (Q86UY5 whole entry, looked up): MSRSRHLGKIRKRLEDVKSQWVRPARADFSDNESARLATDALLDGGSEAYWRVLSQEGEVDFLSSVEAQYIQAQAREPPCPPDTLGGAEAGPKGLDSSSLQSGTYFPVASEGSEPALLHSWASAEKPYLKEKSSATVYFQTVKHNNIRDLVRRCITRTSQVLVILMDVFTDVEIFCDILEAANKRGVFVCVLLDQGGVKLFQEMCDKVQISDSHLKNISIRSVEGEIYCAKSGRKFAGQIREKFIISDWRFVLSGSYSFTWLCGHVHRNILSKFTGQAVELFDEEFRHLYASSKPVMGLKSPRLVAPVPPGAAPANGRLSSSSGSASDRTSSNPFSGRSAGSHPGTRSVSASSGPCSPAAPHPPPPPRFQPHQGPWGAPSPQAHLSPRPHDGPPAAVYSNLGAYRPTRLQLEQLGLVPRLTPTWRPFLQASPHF
# Chain of UniProt O60645 (O60645 whole entry, looked up): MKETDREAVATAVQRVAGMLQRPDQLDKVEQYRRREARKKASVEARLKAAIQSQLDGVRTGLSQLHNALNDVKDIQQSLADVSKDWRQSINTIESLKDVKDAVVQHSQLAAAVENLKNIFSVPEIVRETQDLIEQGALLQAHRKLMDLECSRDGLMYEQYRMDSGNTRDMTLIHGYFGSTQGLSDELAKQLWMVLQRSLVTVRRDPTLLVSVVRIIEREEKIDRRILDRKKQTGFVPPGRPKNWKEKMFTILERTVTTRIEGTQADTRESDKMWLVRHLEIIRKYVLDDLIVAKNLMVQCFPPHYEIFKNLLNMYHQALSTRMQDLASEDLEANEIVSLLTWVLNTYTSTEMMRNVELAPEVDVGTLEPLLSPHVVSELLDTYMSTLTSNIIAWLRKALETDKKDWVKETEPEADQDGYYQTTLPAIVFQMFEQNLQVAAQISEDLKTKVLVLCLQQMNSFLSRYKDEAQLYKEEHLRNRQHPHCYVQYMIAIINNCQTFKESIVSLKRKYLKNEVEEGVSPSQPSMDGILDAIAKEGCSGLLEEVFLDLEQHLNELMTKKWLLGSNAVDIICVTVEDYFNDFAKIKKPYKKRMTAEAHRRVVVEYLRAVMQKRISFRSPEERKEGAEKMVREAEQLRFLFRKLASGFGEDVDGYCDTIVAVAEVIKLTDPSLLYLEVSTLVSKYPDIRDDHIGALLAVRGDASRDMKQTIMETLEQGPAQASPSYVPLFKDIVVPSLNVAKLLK
# Chain of UniProt Q96A65 (Q96A65 whole entry, looked up): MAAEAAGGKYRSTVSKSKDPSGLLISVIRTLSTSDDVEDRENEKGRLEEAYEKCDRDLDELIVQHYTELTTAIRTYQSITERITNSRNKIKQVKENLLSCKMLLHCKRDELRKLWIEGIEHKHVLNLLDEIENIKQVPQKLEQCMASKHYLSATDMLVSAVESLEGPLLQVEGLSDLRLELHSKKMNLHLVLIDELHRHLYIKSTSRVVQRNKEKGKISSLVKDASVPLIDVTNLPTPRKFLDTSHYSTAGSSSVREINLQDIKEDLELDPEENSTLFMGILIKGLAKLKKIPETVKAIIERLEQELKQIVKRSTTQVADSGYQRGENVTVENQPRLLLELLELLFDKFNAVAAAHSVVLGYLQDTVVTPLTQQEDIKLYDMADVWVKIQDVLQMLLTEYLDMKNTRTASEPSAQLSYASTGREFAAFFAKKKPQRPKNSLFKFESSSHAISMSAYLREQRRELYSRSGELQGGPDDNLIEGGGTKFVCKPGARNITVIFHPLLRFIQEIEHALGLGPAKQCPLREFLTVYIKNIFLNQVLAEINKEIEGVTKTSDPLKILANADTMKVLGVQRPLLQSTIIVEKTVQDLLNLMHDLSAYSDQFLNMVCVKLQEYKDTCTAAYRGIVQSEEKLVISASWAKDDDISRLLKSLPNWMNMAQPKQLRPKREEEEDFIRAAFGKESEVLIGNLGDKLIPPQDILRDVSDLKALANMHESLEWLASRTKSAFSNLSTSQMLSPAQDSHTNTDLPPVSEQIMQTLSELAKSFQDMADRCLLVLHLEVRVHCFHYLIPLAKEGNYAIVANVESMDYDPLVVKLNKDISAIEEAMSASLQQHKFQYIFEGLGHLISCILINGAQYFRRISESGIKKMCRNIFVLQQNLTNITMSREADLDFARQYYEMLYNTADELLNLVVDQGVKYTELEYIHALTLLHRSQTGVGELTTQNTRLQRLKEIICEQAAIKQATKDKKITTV
# Chain of UniProt Q9BQS8 (Q9BQS8 whole entry, looked up): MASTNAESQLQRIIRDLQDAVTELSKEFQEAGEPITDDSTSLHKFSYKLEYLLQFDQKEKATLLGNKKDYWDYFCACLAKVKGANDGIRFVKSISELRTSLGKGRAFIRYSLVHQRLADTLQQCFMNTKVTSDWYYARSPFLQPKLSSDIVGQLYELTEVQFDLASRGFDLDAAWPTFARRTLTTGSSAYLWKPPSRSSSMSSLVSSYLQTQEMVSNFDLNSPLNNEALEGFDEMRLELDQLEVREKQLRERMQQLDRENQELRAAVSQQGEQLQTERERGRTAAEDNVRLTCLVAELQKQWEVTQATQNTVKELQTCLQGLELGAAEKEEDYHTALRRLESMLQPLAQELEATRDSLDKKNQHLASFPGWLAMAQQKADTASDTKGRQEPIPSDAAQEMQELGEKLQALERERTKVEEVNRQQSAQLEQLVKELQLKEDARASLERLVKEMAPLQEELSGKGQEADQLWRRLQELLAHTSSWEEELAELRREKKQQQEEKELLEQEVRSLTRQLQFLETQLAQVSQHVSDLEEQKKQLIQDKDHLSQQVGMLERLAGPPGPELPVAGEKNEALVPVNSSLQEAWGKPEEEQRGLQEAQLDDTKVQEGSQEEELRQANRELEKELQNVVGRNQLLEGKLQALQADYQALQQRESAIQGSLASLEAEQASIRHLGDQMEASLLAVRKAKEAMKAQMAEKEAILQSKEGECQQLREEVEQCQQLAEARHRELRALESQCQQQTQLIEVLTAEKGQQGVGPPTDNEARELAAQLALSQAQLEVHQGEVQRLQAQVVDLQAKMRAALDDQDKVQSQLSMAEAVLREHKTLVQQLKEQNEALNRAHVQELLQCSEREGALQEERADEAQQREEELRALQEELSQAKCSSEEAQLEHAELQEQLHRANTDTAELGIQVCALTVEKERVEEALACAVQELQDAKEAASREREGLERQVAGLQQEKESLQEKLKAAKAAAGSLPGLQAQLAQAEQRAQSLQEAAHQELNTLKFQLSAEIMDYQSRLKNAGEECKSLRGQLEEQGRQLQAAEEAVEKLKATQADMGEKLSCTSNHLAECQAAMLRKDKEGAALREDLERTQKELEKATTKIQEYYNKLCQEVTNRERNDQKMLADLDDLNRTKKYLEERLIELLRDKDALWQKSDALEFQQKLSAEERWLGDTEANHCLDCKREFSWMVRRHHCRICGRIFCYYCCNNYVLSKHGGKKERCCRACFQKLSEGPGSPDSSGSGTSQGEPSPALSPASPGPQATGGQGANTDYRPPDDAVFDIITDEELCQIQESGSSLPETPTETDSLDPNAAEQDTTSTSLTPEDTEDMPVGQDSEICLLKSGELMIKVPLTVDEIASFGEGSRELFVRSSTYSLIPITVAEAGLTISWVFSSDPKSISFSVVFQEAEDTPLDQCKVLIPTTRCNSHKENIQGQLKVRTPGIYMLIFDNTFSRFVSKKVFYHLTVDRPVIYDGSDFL
# Chain of UniProt P04406 (P04406 whole entry, looked up): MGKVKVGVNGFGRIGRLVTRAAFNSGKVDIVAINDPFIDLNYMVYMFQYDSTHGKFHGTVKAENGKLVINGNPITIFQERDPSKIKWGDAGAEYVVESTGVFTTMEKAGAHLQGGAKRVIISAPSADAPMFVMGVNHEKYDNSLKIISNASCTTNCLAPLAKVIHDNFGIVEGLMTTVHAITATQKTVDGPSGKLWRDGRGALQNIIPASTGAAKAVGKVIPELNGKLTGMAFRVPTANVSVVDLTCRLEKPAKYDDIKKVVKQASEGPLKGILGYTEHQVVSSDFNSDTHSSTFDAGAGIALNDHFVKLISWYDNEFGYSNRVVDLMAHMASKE
# Chain of UniProt Q56P03 (Q56P03 whole entry, looked up): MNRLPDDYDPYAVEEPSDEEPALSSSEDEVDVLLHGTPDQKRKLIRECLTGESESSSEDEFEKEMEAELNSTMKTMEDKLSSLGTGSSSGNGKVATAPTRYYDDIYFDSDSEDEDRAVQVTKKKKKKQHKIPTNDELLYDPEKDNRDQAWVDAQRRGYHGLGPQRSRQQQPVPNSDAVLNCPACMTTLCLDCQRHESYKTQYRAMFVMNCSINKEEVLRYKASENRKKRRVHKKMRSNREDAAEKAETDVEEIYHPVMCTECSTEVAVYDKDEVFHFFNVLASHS
Target,log2 fold change (lapatinib),log2 fold change (pictilisib),log2 fold change (crizotinib),log2 fold change [1],log2 fold change (duvelisib),log2 fold change (gandotinib),log2 fold change (tozasertib),log2 fold change (doramapimod),log2 fold change (bafetinib),log2 fold change [2],log2 fold change (nilotinib),log2 fold change [3],log2 fold change (dasatinib),log2 fold change [4],log2 fold change [5],log2 fold change (quisinostat),log2 fold change (tipifarnib),log2 fold change [6],log2 fold change [7],log2 fold change [8]
EXOC3 (UniProt O60645),-0.037,-0.033,-0.133,0.016,-0.039,-0.098,0.019,0.041,-0.094,0.019,-0.013,0.012,-0.06,0.039,0.021,-0.115,-0.018,0.063,0.005,-0.005
FAU (UniProt E9PR30),-0.018,0.02,-0.055,0.293 (active),0.047,-0.105,-0.027,0.071,-0.019,-0.121,0.006,0.001,-0.018,0.005,0.052,0.002,0.046,-0.055,0,-0.058
DYRK1A (UniProt Q13627),-0.024,-0.003,0.018,0.055,-0.021,-0.012,0.03,-0.06,-0.028,-0.021,-0.018,0.062,-0.021,0.031,0.033,-0.026,-0.06,0.072,-0.01,-0.013
FAM83A (UniProt Q86UY5),0.012,0.021,0.086,-0.142,-0.047,0.155,-0.013,0.195,-0.053,0.056,-0.007,-0.069,-0.028,-0.016,-0.033,-0.088,-0.08,0.034,0.004,-0.019
EAPP (UniProt Q56P03),-0.033,0.058,0,0.03,0.03,-0.157,-0.09,-0.058,0.109,0.128,0.039,0.018,0.024,-0.095,-0.001,0.017,0.002,0.021,0.038,-0.045
EXOC4 (UniProt Q96A65),-0.038,0.018,-0.044,0.011,0.024,-0.165,-0.028,-0.023,-0.056,0.015,0.015,-0.012,-0.083,0.015,0.072,-0.009,-0.036,0.053,0.013,-0.068
GAPDH (UniProt P04406),0.005,-0.024,0.066,0.043,0.003,-0.002,-0.005,-0.031,0.055,-0.082,0.045,-0.026,-0.001,-0.023,0,0.114,0.042,0,-0.019,0.018
FYCO1 isoform 4 (UniProt Q9BQS8),-0.005,-0.018,-0.018,-0.114,0.036,0.229,0.021,-0.009,-0.019,0.176,-0.02,-0.022,0.011,0.016,0.031,-0.014,-0.012,0.019,0.015,-0.008
